Results from PubChem BioAssay (Tox21).
Results filed as inconclusive are left out. Where a call stands in place of a potency, no number is given. A number with no mark means an inactive call. Active and inactive are the calls of the source. Calls follow the shape of the full dose curve.

target: Acetylcholinesterase (Homo sapiens) (UniProt P22303); assay: Acetylcholinesterase (AChE) small molecule antagonists: colormetric cell-based qHTS assay (AID 1347395); conditions: SH-SY5Y cells AChE activity, colorimetric (Ellman); series mostly up to 115 µM; also: nearly all actives have a fitted effect of over 30% in size
Sequence (P22303 whole entry, looked up): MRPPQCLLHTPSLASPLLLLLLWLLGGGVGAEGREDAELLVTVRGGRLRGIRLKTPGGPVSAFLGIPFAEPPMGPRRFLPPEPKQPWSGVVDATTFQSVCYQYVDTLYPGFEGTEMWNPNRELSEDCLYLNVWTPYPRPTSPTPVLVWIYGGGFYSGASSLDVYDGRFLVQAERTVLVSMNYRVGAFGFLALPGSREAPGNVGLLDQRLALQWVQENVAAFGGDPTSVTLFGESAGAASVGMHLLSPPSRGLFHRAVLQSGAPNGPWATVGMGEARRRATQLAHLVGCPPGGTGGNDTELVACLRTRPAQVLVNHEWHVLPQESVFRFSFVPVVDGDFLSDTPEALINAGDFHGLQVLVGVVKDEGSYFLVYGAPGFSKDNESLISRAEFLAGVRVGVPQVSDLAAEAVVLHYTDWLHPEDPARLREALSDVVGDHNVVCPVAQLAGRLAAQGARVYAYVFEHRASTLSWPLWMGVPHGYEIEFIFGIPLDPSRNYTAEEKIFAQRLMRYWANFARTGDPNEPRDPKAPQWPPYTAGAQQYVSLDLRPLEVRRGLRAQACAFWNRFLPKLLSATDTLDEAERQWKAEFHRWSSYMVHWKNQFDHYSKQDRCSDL
Description: National Center for Advancing Translational Sciences [NCATS]
Division of Preclinical Innovation [DPI]
U.S. Environmental Protection Agency [EPA]
National Institutes of Environmental Health Sciences [NIEHS]
National Toxicology Program [NTP]
U.S. Food and Drug Administration [FDA]
Acetylcholinesterase (AChE) is the primary cholinesterase in the body that hydrolyzes a key neurotransmitter, acetylcholine. Inhibition of AChE activity can lead to neurotoxicity. The known inhibitors include organophosphorous pesticides (OP), chemical warfare agents, drugs, and various phytochemicals.
A homogenous cell-based assay using the Amplite Colormetric acetylcholinesterase assay kit (AAT Bioquest, Sunnyvale, CA) was used to evaluate the chemicals in the Tox21 10K library that inhibit AChE activity. The assay uses 5, 5-dithiobis-(2-nitrobenzoic acid) (DTNB) to quantify the thiocholine produced from the hydrolysis of acetylthiocholine by AChE from the SH-SY5Y cells.
Tox21 Assay Protocol Summary:
For the cell-based AChE assay, 2,000 SH-SY5Y cells in 4 uL/well were dispensed into black, clear-bottom 1536-well plates using a Multidrop Combi dispenser (Thermo Scientific, MA). The assay plates were incubated overnight at 37 C to allow cells to attach to the wells, followed by the transfer of 23 nL of compound or DMSO (vehicle control) by a Pintool Station (Wako Automation, CA). The plates were incubated for 30 min at 37 C and 5% CO2, followed by the addition of 4 uL of detection cocktail solution (DTNB, acetylthiocholine) into each well using a Flying Reagent Dispenser (Beckman Coulter, CA) and then 90 min incubation at 37 C.
Potency is read from the fitted curve at half-maximal effect.

Compound	Potency	activity, negative = inhibition
C=C1CC[C@H](O)C/C1=C\C=C1/CCC[C@]2(C)[C@@H]([C@H](C)CCCC(C)C)CC[C@@H]12	inactive	–
O=[N+]([O-])c1cccc(C(F)(F)F)c1	inactive	–
CCC(C)CO (stereo not given)	inactive	–
O=C(O)CCC(=O)C(=O)O	inactive	–
O=c1[nH]nc(-c2ccc([N+](=O)[O-])o2)o1	inactive	–
COC(=O)c1ccccc1O	inactive	–
Clc1ccc(C(c2ccccc2Cl)C(Cl)Cl)cc1 (stereo not given)	inactive	–
CCCCOCCOCCSC#N	inactive	–
CO[Si](CCCOCC1CO1)(OC)OC (stereo not given)	inactive	–
CCCCCCCC(=O)OC	inactive	–
CCCCCCCCCCCCS	inactive	–
O=Cc1ccc(Cl)c([N+](=O)[O-])c1	39.9 µM (active)	–
O=S(=O)(O)CCCN1CCOCC1	inactive	–
O=C(O)CCCCCCCCCC(=O)O	inactive	–
C[Si]1(C)O[Si](C)(C)O[Si](C)(C)O[Si](C)(C)O[Si](C)(C)O1	inactive	–
C1CCN(CN2CCCCC2)CC1	inactive	–
CC1(C)CC(OC(=O)CCCCCCCCC(=O)OC2CC(C)(C)NC(C)(C)C2)CC(C)(C)N1	–	-3.47% [at 23.6 µM]
C[Si](C)O[Si](C)(C)O[Si](C)(C)O[Si](C)C	inactive	–
CC1(C)S[C@@H]2[C@H](NC(=O)[C@H](N)c3ccccc3)C(=O)N2[C@H]1C(=O)O	inactive	–
Nc1nc2ccc([N+](=O)[O-])cc2s1	inactive	–

Compound	Potency	activity, negative = inhibition
O=C(CCN1CCN(CCO)CC1)N1c2ccccc2Sc2ccc(C(F)(F)F)cc21	inactive	–
Cc1cc(NC(=O)C(=O)O)cc(C)c1Oc1ccc(O)c2c1CCC2	inactive	–
CC1(C)C(=O)N(Br)C(=O)N1Br	inactive	–
CN(C)CCN(C)CCN(C)C	inactive	–
Nc1ccncc1N	inactive	–
CN(C)Cc1ccccc1	inactive	–
COc1cc(/C=C/C(=O)CC(=O)/C=C/c2ccc(O)c(OC)c2)ccc1O	inactive	–
NC(=O)c1ccccc1Cl	inactive	–
CCCCCCC(C)OC(=O)COc1nc(F)c(Cl)c(N)c1Cl (stereo not given)	inactive	–
COC(=O)c1ccccc1OC	inactive	–
Cc1noc(NS(=O)(=O)c2ccc(N)cc2)c1C	inactive	–
Cc1cccc2c1ccc1ccccc12	inactive	–
COC(=O)C1=C(C)NC(C)=C(C(=O)OCCc2ccc(N3CCN(C(c4ccccc4)c4ccccc4)CC3)cc2)C1c1cccc([N+](=O)[O-])c1 (stereo not given)	inactive	–
CCc1cc(C(C)(C)C)c(O)c(C(C)(C)C)c1	inactive	–
CC(C)(O)C(=O)c1ccccc1	inactive	–
O=C(NCC1CN(c2ccc(N3CCOCC3=O)cc2)C(=O)O1)c1ccc(Cl)s1 (stereo not given)	inactive	–
Brc1ccccn1	inactive	–
COc1ccc(/C(C)=C/C(=O)O)c(OC)c1	inactive	–
Cc1ccc(C)o1	inactive	–
CC1(C)S[C@@H]2[C@H](NC(=O)C(C(=O)O)c3ccccc3)C(=O)N2[C@H]1C(=O)O (stereo not given in full)	inactive	–
